Rows were chosen to be rich in hits. Some 2.7% of all compounds tested hit in one or more screens of this group.
rCAG RNA binder: binds r(CAG) RNA repeats | r(CAG) RNA repeat, TO-PRO-1 dye displacement fluorescence | inhibition, % at 3 µM | 370,000 tested, 1.3% active | AID 651821;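 active = inhibition above the plate cutoff, the mean of all test compounds on that plate plus 3 SD, cut at about 35% in these data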;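 note: higher means more dye released from RNA so lower well fluorescence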
MsrA act: bovine methionine sulfoxide reductase A activation; 360,000 tested, 0.3% active; AID 602163; activation, % at 10.6 µM; purified bovine MsrA, absorbance read-out; in the data active = activation above about 7.5%
NadD inh: blocks S. aureus nicotinate mononucleotide adenylyltransferase; purified NadD enzyme, colorimetric absorbance read-out; AID 602399; inhibition, % at 20 µM; 360,000 tested, 0.78% active; in the data active = inhibition above about 26%
MsrA inh: bovine MsrA inhibition; purified bovine MsrA, absorbance read-out; inhibition, % at 15.5 µM; 360,000 tested, 0.75% active; in the data active = inhibition above about 4.5%
rCAG bind conf: r(CAG) RNA repeat binding, confirmation; shares compounds with rCAG RNA binder; TO-PRO-1 dye displacement fluorescence; inhibition, % at 3 µM; 4,300 tested, 70% active;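 active = inhibition above a per-plate cutoff, the mean inhibition of sample wells plus 3 SD, cut at about 35% in these data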;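 note: loss of TO-PRO-1 fluorescence as compound displaces dye from 1x1 AA loop RNA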
dCAG dye counter: DNA CAG dye complex inhibition counter-screen; d(CAG) DNA oligo TO-PRO-1 dye displacement, fluorescence; shares compounds with rCAG RNA binder; inhibition, % at 3 µM; 4,300 tested, 94% active;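 active = inhibition above its plate's cutoff, the mean test-well inhibition plus 3 SD, cut at about 4.8% in these data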;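 note: hits displace the dye from DNA and so lower well fluorescence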
Hits are given with their value; i = inactive; nt = no result shown.

SMILES	rCAG RNA binder	MsrA act	NadD inh	MsrA inh	rCAG bind conf	dCAG dye counter
CCOc1ccc(NC(=S)NNC(=O)c2cc(Br)ccc2Cl)cc1	37.8	i	i	i	i	8.8
Cc1cccc(NS(=O)(=O)c2nnc(NC(=O)c3ccc(Cl)cc3)s2)c1	37	i	i	i	i	12
CCOc1ccc(Cl)cc1-c1cc(C(=O)NCCc2ccncc2)[nH]n1	i	i	i	i	nt	nt
CC1(C(=O)NS(=O)(=O)c2ccc(Cl)s2)CCN1C(=O)Cc1cc(F)ccc1F (stereo unspecified)	i	i	i	i	nt	nt
COc1ccc(OC)c(NC(=O)CSc2nc3[nH]c(=O)cc(O)c3s2)c1	i	i	i	i	nt	nt
CCN(CC)c1ccc(/C=C2/C(=O)c3ccc(C(=O)O)cc3C2=O)cc1	55	i	i	i	82	48
Cc1ccc(S(=O)(=O)N2[C@@H](c3ccccc3F)C(C(=O)O)=CC[C@H]2c2ccc3c(c2)OCO3)cc1	46	i	i	i	41	10
Cc1ccc(S(=O)(=O)N2[C@@H](c3ccc(F)cc3)C(C(=O)O)=CC[C@H]2c2ccc3c(c2)OCO3)cc1	53	i	i	i	51	17
O=C(O)CN1C(=O)/C(=C\c2cccc(OCc3ccc(F)cc3)c2)SC1=S	81	i	i	i	80	44
CCN(CC)S(=O)(=O)c1cc(C(=O)Nc2ccccc2C(=O)O)ccc1OC	37	i	i	i	i	6.6
CCOc1ccc2oc(C(=O)NNC(=O)c3ccccc3O)c(C)c2c1	i	i	i	i	nt	nt
O=C(c1ccc(Cl)c(Cl)c1)N1CCC(=O)N([C@H](COCc2cccc(C(F)(F)F)c2)Cc2ccccc2)CC1	i	i	i	i	nt	nt
O=C(Nn1cnnc1)c1cc(-c2ccccn2)nc2ccccc12	i	i	i	i	nt	nt
CC1(C(=O)NS(=O)(=O)c2cccc(OC(F)F)c2)CCN1C(=O)CC(c1ccccc1)c1ccccc1 (stereo unspecified)	51.7	i	i	i	45.8	13.8
Cn1c(C(=O)Nc2ccc3c(c2)OCCO3)cc2sccc21	i	i	i	i	nt	nt
CC1CC1C(=O)N(C)CC(=O)Nc1ccccc1Br (stereo unspecified)	i	i	i	i	nt	nt
COc1ccc(CCNC(=O)c2cc(-c3ccco3)nc3ccccc23)cc1	i	nt	nt	i	nt	nt
CCc1nn(CC(=O)NCCCN2CCN(CC)CC2)c(=O)c2cc3occc3n12	i	i	i	i	nt	nt
CS(=O)(=O)c1ccc2nc(NC(=O)c3cccc([N+](=O)[O-])c3)sc2c1	i	i	i	i	nt	nt
O=C(NC1CCCCN(Cc2ccc(OC(F)(F)F)cc2)C1=O)c1ccc2ccccc2c1 (stereo unspecified)	i	nt	nt	nt	nt	nt
COc1ccc2nc(C)cc(Sc3nc4ccccc4s3)c2c1	i	i	i	i	nt	nt
O=C(NC1=C(Nc2ccc(Cl)cc2)C(=O)c2ccccc2C1=O)c1ccccc1	i	i	i	i	nt	nt
COc1cccc(N=C2NC(=O)/C(=C/c3cc([N+](=O)[O-])ccc3O)S2)c1	i	i	i	i	nt	nt
O=C1NC(=Nc2ccccc2Cl)S/C1=C\c1cc([N+](=O)[O-])ccc1O	82.4	i	i	i	69.3	27.2
CN(C)c1ccc(C(=O)OCC(=O)N2CCCCCC2)cc1	i	i	i	i	nt	nt
SMILES	rCAG RNA binder	MsrA act	NadD inh	MsrA inh	rCAG bind conf	dCAG dye counter
O=C(O)C(Cc1ccccc1)N1C(=O)/C(=C/c2ccccc2)SC1=S (stereo unspecified)	53.0	i	i	i	55.7	19.7
COC(=O)/C=C1\S/C(=N/NC(=O)c2ccccc2)NC1=O	i	i	i	i	nt	nt
N#C/C(=N\Nc1cccc([N+](=O)[O-])c1)C(=O)c1ccc(Br)cc1	76	i	i	i	87	52
CCOc1ccc(/C=C2\SC(=S)NC2=O)cc1OC	i	i	i	i	nt	nt
COc1ccc(Oc2ccc(/C=C/C(=O)c3ccc(O)cc3)cc2[N+](=O)[O-])cc1	36.5	i	i	i	i	10.7
C=CCNC(=O)c1onc(CSc2cccc3ccccc23)c1C(=O)O	40.4	i	i	i	i	5.2
O=C(O)CN1C(=O)/C(=C\c2ccccc2OCc2ccc(Cl)cc2)SC1=S	74	i	i	i	84	47
CCC(C(=O)Nc1ccc(C(=O)O)cc1NC(=O)C(CC)c1ccccc1)c1ccccc1 (stereo unspecified)	63.3	i	i	i	56.9	22.8
O=C(Nc1cccc(Cl)c1)c1nc[nH]c1C(=O)NCc1ccccc1	i	i	i	i	nt	nt
O=C(O)/C=C/c1ccc(S(=O)(=O)Nc2ccccc2C(=O)Nc2ccc(F)cc2)cc1	i	i	i	i	nt	nt
COc1ccccc1C(=O)NC(=S)NNC(=O)c1sc2ccccc2c1Cl	i	i	i	i	nt	nt
O=C(CSc1ccc2nnc(CCNC(=O)c3ccc(F)cc3)n2n1)NCc1ccco1	i	i	i	i	nt	nt
Fc1ccccc1-c1n[nH]c(=S)n1N=Cc1ccc(OCc2ccccc2)cc1	70	nt	nt	nt	58	20
Cc1ccc(CN(C)C(=O)CCNS(=O)(=O)c2ccccc2)o1	i	i	i	i	nt	nt
COC(=O)c1cccc(NC(=O)c2cccs2)c1C	i	i	i	i	nt	nt
COc1cc(/C=N/n2c(C)n[nH]c2=S)ccc1OCc1ccc(F)cc1	i	i	i	i	nt	nt
CC1(C(=O)NS(=O)(=O)c2cccc(Cl)c2)CCN1C(=O)Cc1ccc(-c2ccccc2)cc1 (stereo unspecified)	73.6	i	i	i	68.4	29.4
CCOc1ccc(S(=O)(=O)Nc2cc(SCC(=O)O)c(O)c3ccccc23)cc1	36.4	i	i	i	59.6	23.6
COc1ccc(-c2cc(C#N)nc(NN)n2)cc1	i	i	i	i	nt	nt
O=C(O)CN1C(=O)/C(=C/c2ccc(SCc3ccccc3)o2)SC1=S	41	i	i	i	59	31
COC(=O)c1ccc(CSc2nc3c(cnn3-c3ccccc3)c(=O)[nH]2)o1	38	i	i	i	36	8.0
COC(=O)c1c(NC(=O)/C=C/C(=O)O)sc(C)c1-c1ccc(C)c(C)c1	36.7	i	i	i	35.6	9.1
Cc1cc(C)c(S(=O)(=O)Nc2nnc(CC(C)C)s2)c(C)c1	49	i	i	i	i	8.4
